This is an account of results in PubChem BioAssay (EPA / NIEHS).

Structures are written as SMILES. Records with an inconclusive call do not appear. The source made the active and inactive calls. Rule for the calls: active = hit-call score of the fitted dose curve at least 0.9, where 1 is the maximum; inconclusive = response in the unintended direction; inactive = score below 0.9.

For assay [1], the target named is guinea pig Serotonin, 5-Hydroxytryptamine Receptor 4 (5HT4), HTR4 (gene 100135548) (UniProt O70528). Description: NVS_GPCR_g5HT4: NovaScreen (NVS) G Protein-Coupled Receptor Assay for guinea pig Serotonin, 5-Hydroxytryptamine Receptor 4 (5HT4) (AID 2283294). The method in brief:
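Guinea pig striatal membranes; radioligand competitive displacement, filtration and scintillation counting after 1 h. Primary screen in duplicate at 25 uM; actives then tested in concentration series; loss of binding signal fitted relative to DMSO.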

Assay [2] concerns rat Adrenergic, Alpha 1B Receptor (Adra1B), gene 24173. Description: NVS_GPCR_rAdra1B: NovaScreen (NVS) G Protein-Coupled Receptor Assay for rat Adrenergic, Alpha 1B Receptor (Adra1B) (AID 2283297). The method in brief:
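Rat liver membranes, radioligand displacement with filter-based scintillation detection, 1 h incubation. Primary screen in duplicate at 25 uM; actives retested in concentration series; activity relative to DMSO.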

The target in assay [3] is rat Opioid Receptor, Non-selective Sodium (Na+) Binding, Oprm1 (gene 25601) (UniProt P33535). Description: NVS_GPCR_rOpiate_NonSelectiveNa: NovaScreen (NVS) G Protein-Coupled Receptor Assay for rat Opioid Receptor, Non-selective Sodium (Na+) Binding (AID 2283311). The method in brief:
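Rat forebrain membranes, radioligand displacement with filter scintillation counting, 1.5 h incubation. Screened in duplicate at 25 µM; hits then run in concentration-response up to 50 µM; loss of binding fitted versus DMSO.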

Assay [4] has as its target rat Neonicotinoid receptor (NNR), Chrna7 (gene 25302) (UniProt Q05941). Kind of assay: NVS_LGIC_rNNR_BungSens: NovaScreen (NVS) Ligand-Gated Ion Channel Assay for rat Neonicotinoid receptor (NNR) (AID 2283315). In outline: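 Radioligand displacement binding on rat cortical membranes, 2.5 h incubation, filtration and scintillation counting. Loss of specific binding fitted relative to DMSO.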

The target of assay [5] is rat Serotonin, 5-Hydroxytryptamine Receptor (5HT), Non-Selective Binding, Htr1a (gene 24473) (UniProt P19327). Description: NVS_GPCR_r5HT_NonSelective: NovaScreen (NVS) G Protein-Coupled Receptor Assay for rat Serotonin, 5-Hydroxytryptamine Receptor (5HT), Non-Selective Binding (AID 2283295). The method in brief: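 Radioligand displacement on rat cortical membranes, 1 h incubation, filter-based scintillation counting. Primary duplicates at 25 uM, actives retested in concentration series; loss of signal fitted against DMSO as baseline.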
rat Serotonin, 5-Hydroxytryptamine Receptor (5HT), Non-Selective Binding, Htr1a (gene 24473), sequence (P19327 whole entry, looked up): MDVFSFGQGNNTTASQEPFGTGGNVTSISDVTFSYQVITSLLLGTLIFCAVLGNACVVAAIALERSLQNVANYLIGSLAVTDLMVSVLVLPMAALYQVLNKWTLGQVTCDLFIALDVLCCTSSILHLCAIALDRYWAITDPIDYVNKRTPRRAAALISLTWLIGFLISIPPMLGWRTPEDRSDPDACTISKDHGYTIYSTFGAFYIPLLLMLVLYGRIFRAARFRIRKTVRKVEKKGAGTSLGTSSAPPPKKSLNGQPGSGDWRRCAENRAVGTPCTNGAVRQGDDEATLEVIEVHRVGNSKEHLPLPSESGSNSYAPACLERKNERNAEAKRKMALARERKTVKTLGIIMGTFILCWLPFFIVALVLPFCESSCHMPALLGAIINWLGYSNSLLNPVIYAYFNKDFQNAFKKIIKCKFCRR

Assay [6] deals with rat Adrenergic Receptor, Beta (Adrb), Non-selective Binding, Adrb1 (gene 24925) (UniProt P18090). Kind of assay: NVS_GPCR_rAdrb_NonSelective: NovaScreen (NVS) G Protein-Coupled Receptor Assay for rat Adrenergic Receptor, Beta (Adrb), Non-selective Binding (AID 2283298). The method in brief: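 Non-selective beta-adrenergic radioligand binding in rat cortical membranes, 1 h incubation, filter-based scintillation read-out. Primary screen 25 uM in duplicate; hits retested in concentration-response up to 50 uM, DMSO baseline.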

For assay [7], the target named is rat Adrenergic Receptor, Alpha 2 (Adra2), Non-selective Binding, Adra2a (gene 25083) (UniProt P22909). Kind of assay: NVS_GPCR_rAdra2_NonSelective: NovaScreen (NVS) G Protein-Coupled Receptor Assay for rat Adrenergic Receptor, Alpha 2 (Adra2), Non-selective Binding (AID 2283299). In outline: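 Rat cortical membranes, radioligand competitive displacement read by filter-based scintillation counting 1.25 hours after dosing. Primary screen in duplicate at 25 uM; actives followed up in concentration series.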
rat Adrenergic Receptor, Alpha 2 (Adra2), Non-selective Binding, Adra2a (gene 25083), sequence (P22909 whole entry, looked up): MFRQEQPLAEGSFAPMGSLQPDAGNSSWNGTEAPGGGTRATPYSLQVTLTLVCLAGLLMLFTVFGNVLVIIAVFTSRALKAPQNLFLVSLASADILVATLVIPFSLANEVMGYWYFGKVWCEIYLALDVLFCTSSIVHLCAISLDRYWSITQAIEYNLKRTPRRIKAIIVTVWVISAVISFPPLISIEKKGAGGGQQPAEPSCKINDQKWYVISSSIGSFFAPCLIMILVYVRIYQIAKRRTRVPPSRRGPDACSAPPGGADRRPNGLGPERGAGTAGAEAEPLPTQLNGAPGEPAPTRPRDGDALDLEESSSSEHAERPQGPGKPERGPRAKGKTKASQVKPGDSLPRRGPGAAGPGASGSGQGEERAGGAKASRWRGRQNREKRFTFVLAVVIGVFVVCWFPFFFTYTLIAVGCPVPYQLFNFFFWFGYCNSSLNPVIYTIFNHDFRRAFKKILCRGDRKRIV

For assay [8], the target named is Adra2b (gene 24174) (UniProt P19328). Description: NVS_GPCR_rmAdra2B: NovaScreen (NVS) G Protein-Coupled Receptor Assay for hybird cells Adrenergic, Alpha 2B Receptor (Adra2B) (AID 2283306). The method in brief:
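Radioligand filter-binding assay on membrane proteins from neuroglioma/blastoma hybrid cells (rodent), 1 h after dosing; scintillation counting, loss of signal vs DMSO. Primary screen in duplicate at 25 uM, actives then run in concentration series.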

The target of assay [9] is rat Neurokinin-1 Receptor (NK1), Tacr1 (gene 24807) (UniProt P14600). Kind of assay: NVS_GPCR_rNK1: NovaScreen (NVS) G Protein-Coupled Receptor Assay for rat Neurokinin-1 Receptor (NK1) (AID 2283309). The method in brief:
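Rat submaxillary gland membranes; radioligand displacement read by filter-based scintillation counting after 1 h. Primary screen in duplicate at 25 uM; actives retested in concentration series; loss of binding fitted versus DMSO.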

For assay [10], the target named is rat Vasopressin 1 Receptor (V1), Avpr1a (gene 25107) (UniProt P30560). Kind of assay: NVS_GPCR_rV1: NovaScreen (NVS) G Protein-Coupled Receptor Assay for rat Vasopressin 1 Receptor (V1) (AID 2283316). The method in brief:
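Radioligand binding on rat liver membranes, 1.5 h incubation, filter-based scintillation counting. Single 25 uM screen in duplicate; chemicals meeting threshold (e.g. 30% inhibition) run in concentration-response up to 50 uM.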

Assay [11] has as its target rat Opioid Receptor, Non-selective Binding, Oprm1 (gene 25601) (UniProt P33535). Kind of assay: NVS_GPCR_rOpiate_NonSelective: NovaScreen (NVS) G Protein-Coupled Receptor Assay for rat Opioid Receptor, Non-selective Binding (AID 2283318). The method in brief:
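Rat forebrain membranes, cell-free radioligand binding with filter-based scintillation counting, read 1.5 h after dosing. Primary screen in duplicate at 25 uM; actives retested in concentration series. Loss of signal versus DMSO baseline scored.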

Assay [12] deals with rat Adrenergic, Alpha 1A Receptor (Adra1A), Adra1a (gene 29412) (UniProt P43140). Description: NVS_GPCR_rAdra1A: NovaScreen (NVS) G Protein-Coupled Receptor Assay for rat Adrenergic, Alpha 1A Receptor (Adra1A) (AID 2283296). The method in brief: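 Rat cortical membranes pretreated with chlorethyl clonidine; competitive radioligand displacement, 1 h. Filter-based scintillation counting. Primary screen in duplicate at 25 uM, actives followed in concentration series.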
rat Adrenergic, Alpha 1A Receptor (Adra1A), Adra1a (gene 29412), sequence (P43140 whole entry, looked up): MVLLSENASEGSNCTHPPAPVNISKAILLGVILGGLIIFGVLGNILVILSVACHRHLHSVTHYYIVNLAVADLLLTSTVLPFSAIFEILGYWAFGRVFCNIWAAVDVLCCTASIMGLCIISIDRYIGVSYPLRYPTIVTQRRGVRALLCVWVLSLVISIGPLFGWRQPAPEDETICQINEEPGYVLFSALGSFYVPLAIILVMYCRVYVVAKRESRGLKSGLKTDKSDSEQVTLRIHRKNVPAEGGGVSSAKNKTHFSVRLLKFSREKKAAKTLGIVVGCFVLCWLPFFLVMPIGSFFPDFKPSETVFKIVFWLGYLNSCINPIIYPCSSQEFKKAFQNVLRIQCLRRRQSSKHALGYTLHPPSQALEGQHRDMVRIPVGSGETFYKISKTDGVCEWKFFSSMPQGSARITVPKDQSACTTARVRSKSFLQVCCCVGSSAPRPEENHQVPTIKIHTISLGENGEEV

In assay [13] the target is rat Neurokinin-3 Receptor (NK3), Tacr3 (gene 24808) (UniProt P16177). Kind of assay: NVS_GPCR_rNK3: NovaScreen (NVS) G Protein-Coupled Receptor Assay for rat Neurokinin-3 Receptor (NK3) (AID 2283310). In outline: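 Rat cortical membranes; radioligand binding with filtration and scintillation counting, 2 h after dosing. Primary screen in duplicate at 25 uM, then concentration-response up to 50 uM; loss of binding signal relative to DMSO.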
rat Neurokinin-3 Receptor (NK3), Tacr3 (gene 24808), sequence (P16177 whole entry, looked up): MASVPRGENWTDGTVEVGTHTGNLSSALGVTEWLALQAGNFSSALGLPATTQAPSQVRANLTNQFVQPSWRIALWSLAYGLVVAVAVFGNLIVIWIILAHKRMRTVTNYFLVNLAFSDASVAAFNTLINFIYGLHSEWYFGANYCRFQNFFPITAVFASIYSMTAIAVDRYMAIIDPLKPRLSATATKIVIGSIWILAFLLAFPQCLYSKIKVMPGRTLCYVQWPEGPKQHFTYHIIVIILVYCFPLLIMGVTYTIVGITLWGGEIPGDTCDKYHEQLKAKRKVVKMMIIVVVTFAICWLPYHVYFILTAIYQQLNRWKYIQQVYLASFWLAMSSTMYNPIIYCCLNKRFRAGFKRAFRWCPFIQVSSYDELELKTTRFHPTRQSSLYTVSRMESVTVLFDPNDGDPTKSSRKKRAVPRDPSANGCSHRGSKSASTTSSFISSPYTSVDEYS

Assay [14] has as its target rat Somatostatin Receptor (SST), Sstr1 (gene 25033) (UniProt P28646). Description: NVS_GPCR_rSST: NovaScreen (NVS) G Protein-Coupled Receptor Assay for rat Somatostatin Receptor (SST) (AID 2283314). In outline: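 Rat forebrain membranes; radioligand displacement read by filter-based scintillation counting 1 h after dosing. Primary screen in duplicate at 25 uM. Actives (e.g., 30% inhibition) were rerun as concentration-response to 50 uM max and fitted against DMSO.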

Assay [15] relates to NCBI gene 24521. Kind of assay: NVS_IC_rKATPCh: NovaScreen (NVS) Ion Channel Assay for rat Potassium Channel, ATP-Sensitive (KATPCh) (AID 2283319). The method in brief: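 Rat cortical membranes; radioligand binding at ATP-sensitive K channel site, filter-based scintillation counting 2 h after dosing. Single-point duplicate screen at 25 uM, hits rerun in concentration-response up to 50 uM; loss of signal versus DMSO.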

For assay [16], the target named is rat Histamine Receptor (H3), Hrh3 (gene 85268) (UniProt Q9QYN8). Kind of assay: NVS_GPCR_rH3: NovaScreen (NVS) G Protein-Coupled Receptor Assay for rat Histamine Receptor (H3) (AID 2283303). The method in brief: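 Rat forebrain membranes incubated 1 h with compound; radioligand displacement measured by filter-based scintillation counting. Single-concentration duplicates at 25 µM, then concentration-response up to 50 µM, relative to DMSO.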

In assay [17] the target is Metabotropic glutamate receptor 1 (Rattus norvegicus) (UniProt P23385). Kind of assay: NVS_GPCR_rmMGluR1: NovaScreen (NVS) G Protein-Coupled Receptor Assay for rat Glutamate Metabotropic Receptor 1 (MGluR1) (AID 2283305). The method in brief:
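Rat cerebellum membrane preparation, radioligand displacement binding read by filter-based scintillation counting 1 hour after dosing. Initial duplicate single-point screen at 25 uM, then concentration-response up to 50 uM; loss of signal versus DMSO baseline scored.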

Adra2b (gene 24174), sequence (P19328 whole entry, looked up): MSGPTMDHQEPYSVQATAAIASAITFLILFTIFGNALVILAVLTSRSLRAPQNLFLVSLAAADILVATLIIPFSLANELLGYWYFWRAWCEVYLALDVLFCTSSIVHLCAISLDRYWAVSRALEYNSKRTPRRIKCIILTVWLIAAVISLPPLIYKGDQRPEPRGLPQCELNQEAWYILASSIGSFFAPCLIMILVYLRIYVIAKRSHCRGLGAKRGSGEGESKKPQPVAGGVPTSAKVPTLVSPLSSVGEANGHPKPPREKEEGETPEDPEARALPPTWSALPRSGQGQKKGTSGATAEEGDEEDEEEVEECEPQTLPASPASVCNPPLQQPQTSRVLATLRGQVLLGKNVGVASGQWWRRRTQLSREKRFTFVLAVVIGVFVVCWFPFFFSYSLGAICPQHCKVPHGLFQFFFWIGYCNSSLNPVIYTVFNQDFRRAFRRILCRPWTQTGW
rat Neurokinin-1 Receptor (NK1), Tacr1 (gene 24807), sequence (P14600 whole entry, looked up): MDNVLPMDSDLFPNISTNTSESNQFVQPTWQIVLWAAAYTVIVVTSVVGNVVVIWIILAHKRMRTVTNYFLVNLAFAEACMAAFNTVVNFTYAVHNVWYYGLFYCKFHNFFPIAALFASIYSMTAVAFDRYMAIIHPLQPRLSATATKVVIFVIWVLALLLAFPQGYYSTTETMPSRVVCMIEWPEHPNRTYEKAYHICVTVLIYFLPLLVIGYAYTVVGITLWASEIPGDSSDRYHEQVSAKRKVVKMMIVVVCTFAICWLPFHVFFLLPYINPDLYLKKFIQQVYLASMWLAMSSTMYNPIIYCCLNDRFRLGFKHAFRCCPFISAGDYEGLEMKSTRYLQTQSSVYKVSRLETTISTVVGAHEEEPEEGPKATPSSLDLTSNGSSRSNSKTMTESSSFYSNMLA
guinea pig Serotonin, 5-Hydroxytryptamine Receptor 4 (5HT4), HTR4 (gene 100135548), sequence (O70528 whole entry, looked up): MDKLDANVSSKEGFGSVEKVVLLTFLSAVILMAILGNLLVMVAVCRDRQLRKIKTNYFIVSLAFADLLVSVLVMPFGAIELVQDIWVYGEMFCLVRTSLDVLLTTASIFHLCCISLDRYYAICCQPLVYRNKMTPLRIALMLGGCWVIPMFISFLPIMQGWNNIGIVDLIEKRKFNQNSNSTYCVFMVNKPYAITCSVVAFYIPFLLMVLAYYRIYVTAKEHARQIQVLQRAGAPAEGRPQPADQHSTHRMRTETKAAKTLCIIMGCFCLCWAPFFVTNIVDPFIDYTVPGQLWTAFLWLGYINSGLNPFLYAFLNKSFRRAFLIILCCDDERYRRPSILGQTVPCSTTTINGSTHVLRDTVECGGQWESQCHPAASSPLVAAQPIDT
rat Opioid Receptor, Non-selective Binding, Oprm1 (gene 25601), sequence (P33535 whole entry, looked up): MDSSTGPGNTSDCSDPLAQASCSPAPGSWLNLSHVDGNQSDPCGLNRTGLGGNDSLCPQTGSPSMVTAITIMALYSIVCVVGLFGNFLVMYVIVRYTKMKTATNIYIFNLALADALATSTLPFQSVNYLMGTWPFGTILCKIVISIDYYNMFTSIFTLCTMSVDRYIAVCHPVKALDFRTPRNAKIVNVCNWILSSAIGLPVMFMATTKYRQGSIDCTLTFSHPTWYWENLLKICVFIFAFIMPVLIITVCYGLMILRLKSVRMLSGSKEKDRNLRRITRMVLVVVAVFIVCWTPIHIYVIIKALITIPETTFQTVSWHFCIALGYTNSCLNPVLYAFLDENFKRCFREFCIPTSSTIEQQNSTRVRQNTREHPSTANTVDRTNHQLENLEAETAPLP
rat Opioid Receptor, Non-selective Sodium (Na+) Binding, Oprm1 (gene 25601), sequence (P33535 whole entry, looked up): as above
rat Neonicotinoid receptor (NNR), Chrna7 (gene 25302), sequence (Q05941 whole entry, looked up): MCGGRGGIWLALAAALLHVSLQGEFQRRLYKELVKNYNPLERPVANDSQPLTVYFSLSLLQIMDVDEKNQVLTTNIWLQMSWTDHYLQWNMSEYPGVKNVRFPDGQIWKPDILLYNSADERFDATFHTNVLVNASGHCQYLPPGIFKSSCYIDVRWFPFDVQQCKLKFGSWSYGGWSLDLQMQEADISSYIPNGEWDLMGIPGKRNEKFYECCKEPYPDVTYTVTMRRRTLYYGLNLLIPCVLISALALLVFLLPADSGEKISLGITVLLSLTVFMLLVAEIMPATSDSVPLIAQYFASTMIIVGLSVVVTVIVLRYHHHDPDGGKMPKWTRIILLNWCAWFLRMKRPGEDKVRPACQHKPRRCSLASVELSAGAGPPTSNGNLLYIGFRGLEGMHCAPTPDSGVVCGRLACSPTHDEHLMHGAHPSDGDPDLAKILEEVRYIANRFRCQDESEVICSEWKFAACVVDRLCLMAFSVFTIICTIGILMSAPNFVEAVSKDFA
rat Somatostatin Receptor (SST), Sstr1 (gene 25033), sequence (P28646 whole entry, looked up): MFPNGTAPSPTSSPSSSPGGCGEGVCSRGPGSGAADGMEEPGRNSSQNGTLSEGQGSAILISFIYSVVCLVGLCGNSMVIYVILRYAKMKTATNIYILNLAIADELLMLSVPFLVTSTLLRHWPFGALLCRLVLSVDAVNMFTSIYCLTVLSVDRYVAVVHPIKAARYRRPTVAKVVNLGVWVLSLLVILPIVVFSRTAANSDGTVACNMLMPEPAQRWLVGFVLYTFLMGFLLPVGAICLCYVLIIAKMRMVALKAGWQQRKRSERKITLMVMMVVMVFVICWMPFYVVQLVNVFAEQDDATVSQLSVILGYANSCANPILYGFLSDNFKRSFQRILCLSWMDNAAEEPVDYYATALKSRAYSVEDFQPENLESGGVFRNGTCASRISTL

In the case of `Cc1cc(C)c(O)c(C)c1`, the compound was classed as inactive in assay [1].
Take `CC[C@H](C)[C@@H](C(=O)O)n1sc2ccccc2c1=O`: the compound was classed as inactive in assay [2]. In assay [3], the AC50 is 3.52 µM (active).
On to `CCC(C)(C)C1CCC(O)CC1` (stereo not drawn), for which the compound was called inactive in assay [4].
Take `CCCOc1sc(C(=O)N2CCC(c3cc(CN)ccc3F)CC2)c(C)c1Br`: the AC50 in assay [1] was 25.9 µM (active); in assay [5], 11.1 µM (active); in assay [2], 17.3 µM (active); in [6], 3.95 µM (active); in assay [7], 23.2 µM (active); in assay [8], 6.34 µM (active). Besides, the half-maximal activity concentration (AC50) in assay [9] was 23.2 µM (active); in assay [10] it was 23.2 µM (active); in [11], 11 µM (active).
For `CC(=O)NC1(c2cccc(F)c2)CCN(CC[C@@]2(c3ccc(Cl)c(Cl)c3)CN(c3ccccc3)C(=O)CO2)CC1`, the AC50 is 2.9 µM (active) in [5]; 34.8 µM (active) in assay [12]; 11 µM (active) in assay [8]; 14.5 µM (active) in [9]; 0.713 µM (active) in assay [13]; 10.5 µM (active) in [3]. For the same compound, the AC50 in assay [14] is 9.18 µM (active); in [11], 7.82 µM (active); in assay [15] it was 4.88 µM (active).
Take `NC(=O)N(O)[C@@H]1C=C[C@H](Oc2cccc(Oc3ccc(F)cc3)c2)C1`: the AC50 in assay [1] is 17.6 µM (active). The call in assay [2], in assay [7], in assay [8], in assay [9], in assay [14] and in assay [11] was inactive.
For the compound `O=C(O)c1ccccc1C(c1ccc(O)cc1)c1ccc(O)cc1`, the outcome in assay [9] was inactive.
The same measure, in the same setting: the value for `O=C(OCCOCCOC(=O)c1ccccc1)c1ccccc1` was “inactive”.
Take `CN1CCC[C@H]1c1cccnc1`: the AC50 in assay [16] is 25 µM (active).
For the compound `CCCCCCCCCCCCc1ccccc1S(=O)(=O)O`, the AC50 in [2] is 30.9 µM (active); in [17], 8.71 µM (active); in assay [8] it was 25 µM (active).
In the case of `CCC(=C(c1ccc(O)cc1)c1ccc(OCCN(C)C)cc1)c1ccccc1`, in [1], the AC50 is 0.868 µM (active). For the same compound, the compound was classed as inactive in [9].
As to `COCC(C)OCC(C)O` (stereo not drawn), the result in assay [11] was inactive.
For the compound `CC(=O)CC(C)(C)O`, the outcome in assay [11] was inactive.
Take `CCN(CC)CCNc1ccc(CNC=O)c2sc3ccc(OC)cc3c(=O)c12`: the AC50 is 7.23 µM (active) in [1]; 40.2 µM (active) in [5]; 18.9 µM (active) in assay [12]; 19.4 µM (active) in [2]; 13.6 µM (active) in [7]; 9 µM (active) in assay [8]. Moreover, the AC50 in assay [4] was 29.3 µM (active). Further, the result in [3] and in assay [11] was inactive.

As usually defined, the AC50 is the concentration giving half of the maximal activity seen.
